Measurements published in PubChem BioAssay (NCI).
Compounds without any hit were thinned out: in the full panel of roughly 83,000, 20% have a hit.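 Negative percent growth values reflect cell death: -40 means 40% of the cells present at the start died, and -100 means all died.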 A number with no mark means an inactive call. Active and inactive are the calls of the source. The calls were made as follows: active = growth percent below 10; inactive = the rest.

Tests used:
Experiment in all cases: NCI-60 one-dose screen, 48 h (100 = growth as untreated, 0 = no growth, -100 = all killed)
Conditions in all cases: 10 µM unless noted
EKVX NSCLC = test system: EKVX NSCLC
SN12C renal = test system: SN12C renal
UO-31 renal = test system: UO-31 renal
TK-10 renal = test system: TK-10 renal
ACHN renal = test system: ACHN renal
CAKI-1 renal = test system: CAKI-1 renal
A498 renal = test system: A498 renal
CCRF-CEM leukemia = test system: CCRF-CEM leukemia
MOLT-4 leukemia = test system: MOLT-4 leukemia
SR leukemia = test system: SR leukemia
RPMI-8226 leukemia = test system: RPMI-8226 leukemia
OVCAR-8 ovarian = test system: OVCAR-8 ovarian
OVCAR-5 ovarian = test system: OVCAR-5 ovarian
OVCAR-4 ovarian = test system: OVCAR-4 ovarian
SK-OV-3 ovarian = test system: SK-OV-3 ovarian
IGROV1 ovarian = test system: IGROV1 ovarian
OVCAR-3 ovarian = test system: OVCAR-3 ovarian
HS 578T breast = test system: HS 578T breast
NCI/ADR-RES ovarian = test system: NCI/ADR-RES ovarian
T-47D breast = test system: T-47D breast

SMILES | growth (EKVX NSCLC) | growth (SN12C renal) | growth (UO-31 renal) | growth (TK-10 renal) | growth (ACHN renal) | growth (CAKI-1 renal) | growth (A498 renal) | growth (CCRF-CEM leukemia) | growth (MOLT-4 leukemia) | growth (SR leukemia) | growth (RPMI-8226 leukemia) | growth (OVCAR-8 ovarian) | growth (OVCAR-5 ovarian) | growth (OVCAR-4 ovarian) | growth (SK-OV-3 ovarian) | growth (IGROV1 ovarian) | growth (OVCAR-3 ovarian) | growth (HS 578T breast) | growth (NCI/ADR-RES ovarian) | growth (T-47D breast)
OCc1nnn(-c2ccccc2)c1CO | 121% | 102% | 89.4% | 121% | 107% | 111% | 101% | 102% | 106% | 104% | 101% | 109% | 112% | 99.2% | 129% | 108% | 117% | 117% | 115% | 114%
Cc1cc(N2CCOCC2)nc(N2CCOCC2)n1 | 95.7% | 95.5% | -1.48% (active) | 92.2% | 108% | 96.7% | 100% | 95.3% | 104% | 105% | 99.2% | 104% | 99.7% | 93.9% | 99.2% | 76.6% | 107% | 95.4% | 96.3% | 98%
COc1cc(C2CC(=O)Nc3c2cc(Br)c2ccccc32)cc(Br)c1OC (centres undefined) | 41.7% | 54.5% | 0.792% (active) | -7.53% (active) | 5.63% (active) | 3.19% (active) | -2.63% (active) | 11.1% | 30.9% | -53.1% (active) | 43.3% | 31.7% | 76.2% | -64.2% (active) | -15.1% (active) | 26.7% | -13% (active) | 39.6% | 6.65% (active) | 4.99% (active)
O=C(Nc1ccncc1)C(=O)c1cn(S(=O)(=O)c2cccc(F)c2)c2ccccc12 | 35.4% | 49.1% | 56.7% | 84.1% | 55.9% | 33.5% | 60.2% | 38.7% | 35% | 16.5% | 30.1% | 45% | 73.9% | 67.2% | 93.8% | 40.6% | 23.5% | 55.8% | -11.2% (active) | 31.6%
c1csc([C@@H]2C[C@@H]3Cc4ccc5ccccc5c4N2O3)c1 | 78.8% | 94.3% | 70.2% | 88.7% | 107% | 82.2% | 79.8% | 75.8% | 78.3% | 95.1% | 95.5% | 96.9% | 89.9% | 87.7% | 102% | 105% | 102% | 101% | 97.7% | 98.8%
CCCC[N+](CCCC)=c1ccc2nc3c(C)cc(N(CC)CC)cc3sc-2c1 | 4.13% (active) | -3.26% (active) | 0.703% (active) | 3.75% (active) | -34.1% (active) | -2.5% (active) | -5.54% (active) | -15.7% (active) | -20.1% (active) | -18.2% (active) | -48.2% (active) | 5.84% (active) | 4.55% (active) | 22.9% | -8.75% (active) | 43.2% | -23.3% (active) | 6.6% (active) | -11.9% (active) | -23.3% (active)
CCN1C2=C(SC(=S)C1=C1SC(C(=O)OC)=C(C(=O)OC)S1)SC(=Nc1ccc(OC)cc1)C2=O | 34.7% | -11.8% (active) | -73% (active) | 30.3% | -74.3% (active) | -38.4% (active) | 46% | 4.67% (active) | 13.2% | 19.2% | -13.4% (active) | -21.7% (active) | -24.6% (active) | 5.88% (active) | 61% | -58.3% (active) | -61% (active) | 26.2% | -12.2% (active) | 12.7%
NNC(=O)C1CC2c3ccccc3C1c1ccccc12 (centres undefined) | 115% | 97.8% | 93.8% | 97.5% | 117% | 103% | 129% | 82.8% | 105% | 89% | 90.1% | 102% | 99.4% | 106% | 112% | 110% | 102% | 102% | 103% | 112%
Cc1nc2c(O)cccc2cc1CO | 107% | 105% | 103% | 168% | 110% | 104% | 131% | 107% | 105% | 67.7% | 113% | 120% | 92.7% | 100% | 110% | 120% | 112% | 130% | 96.1% | 99.4%
O=C(CCc1nnc(Cn2ccnc2)o1)c1nc2ccccc2[nH]1 | 99.2% | 98.5% | 92% | 110% | 107% | 110% | 101% | 101% | 92.8% | 87.7% | 117% | 105% | 103% | 107% | 108% | 106% | 118% | 112% | 99.8% | 102%
COc1ccc(-c2cc(Cc3cccs3)c(=O)n(Cn3cncn3)n2)cc1 | 103% | 93.1% | 86.4% | 113% | 97.6% | 98.3% | 83.5% | 102% | 93% | 84% | 98.7% | 92.9% | 88% | 98.5% | 103% | 122% |  | 106% | 101% | 93.9%
CC(C)c1ccc(C(=O)Nc2sc3c(CN(C)C)c(O)ccc3c2C(N)=O)cc1 | 86.7% | 55.9% | 34.1% | 97.4% | 61.3% | 79.6% | 82.5% | -17.9% (active) | 15.2% | -2.24% (active) | -31.8% (active) | 51.5% | 59.4% | 48.5% | 70.6% | 27.3% | 62.7% | 69.1% | 51.6% | 54.2%
N#Cc1c(N)[nH]c(S)c1C#N | 101% | 108% | 88.2% | 111% | 93.6% | 98.5% | 76.2% | 102% | 108% | 97.8% | 107% | 101% | 99.7% | 109% | 100% | 107% | 120% | 104% | 116% | 89.3%
